Laboratory results: PubChem BioAssay (NCI)
Compounds without any hit were thinned out: in the full panel of roughly 83,000, 20% have a hit.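 Method: cells in 96-well plates; compound added at one concentration; 48 h incubation; percent growth measured; values under 10 scored active.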 A number with no mark means an inactive call. Activity calls are given as the source filed them.

Test system: DU-145 prostate
Assay: NCI-60 one-dose screen, 48 h (100 = growth as untreated, 0 = no growth, -100 = all killed)
Conditions: 10 µM

Row | SMILES | growth
1 | O=C1CC(c2cccc(-c3cccnc3)c2)=Nc2ccc(Br)cc2N1 | 65.8%
2 | CCCOCC(O)CNCCN (centres undefined) | 127%
3 | COc1ccc(C2C=C(c3ccc(Cl)c(Cl)c3)N=C3SC(C)=CN32)cc1 (centres undefined) | 100%
4 | COC(=O)c1cnc2c(c1)Oc1ccccc1-c1ccnn1-2 | 109%
5 | CCCCC(CC#N)(CCC)CCC | 108%
6 | COc1cc(OC)cc(N2CCN(C(=O)Nc3nc4cc(F)ccc4nc3OC)CC2)c1 | 1% (active)
7 | CCOC(=O)Nc1ccc2c(c1)C(=O)N(CC)c1ccccc1O2 | 7.48% (active)
8 | C=C[C@]1(C)C=C2C(=O)[C@@]3(O)OC(=O)[C@@]4(CCCC(C)(C)[C@H]34)[C@@]2(O)CC1 | -99.4% (active)
9 | Cc1ccc2c3c(cccc13)-c1ccccc1C2=O | 101%
10 | CCN(CC)CCn1c(=N)n(CC(O)c2ccc(Cl)c(Cl)c2)c2ccccc21 (centres undefined) | 97%
11 | COc1cc(Nc2ccnc(N3CCN(c4ccnc5cc(Cl)ccc45)CC3)n2)cc(OC)c1 | 34.1%
12 | O=C1CC[C@@H](C(=O)N[C@H]2CSSC[C@@H](C(=O)NCCc3ccccc3)NC(=O)[C@H](Cc3ccccc3)NC(=O)[C@@H]3CCCN3C(=O)[C@@H]3CCCN3C2=O)N1 | 110%
13 | COc1cc(C(c2c[nH]c3ccccc23)N2CCCC2)ccc1OCc1ccccc1 (centres undefined) | 95.9%
14 | Cc1ccc(/C=C2\CN(Cc3cn(CCNc4ccnc5cc(Cl)ccc45)nn3)C/C(=C\c3ccc(C)cc3)C2=O)cc1 | -98.5% (active)
